Screens as filed in PubChem.
JMJD2A Tudor: qHTS Assay for Inhibitors of JMJD2A-Tudor Domain | AlphaScreen JMJD2A-Tudor / H3K4me3 peptide binding | Potency, µM (titrated, usually from 114 µM), hits mostly inhibitors | hit rate 4.4% among 390,000; further: nearly all actives have a fitted effect of over 50% in size
PLK1 PBD block: qHTS for Inhibitors of PLK1-PDB (polo-like kinase 1 - polo-box domain): Primary Screen; Potency, µM, hits mostly inhibitors; Plk1 PBD binding of FITC phosphopeptide, fluorescence polarization; hit rate 2.8% among 360,000; Serine/threonine-protein kinase PLK1 (Homo sapiens), P53350; further: series mostly up to about 57 µM; nearly all actives have a fitted effect of over 65% in size
BAZ2B block: qHTS Assay for Inhibitors of BAZ2B. AlphaScreen BAZ2B-H3K14Ac peptide displacement. hit rate 4.4% among 360,000. Potency, µM (doses to about 114 µM), hits mostly inhibitors; further: nearly all actives have a fitted effect of over 60% in size
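BAZ2B 50 nM plus b-H3(5-23)K14Ac 50 nM, PBS pH 7.4/0.01% Tween-20, 30 min RT; compound added (max 110 uM), 30 min RT; streptavidin donor/Ni-chelate acceptor beads 10 ug/mL final, 20 min dark; AlphaScreen read.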
G9a block: qHTS Assay for Inhibitors of Histone Lysine Methyltransferase G9a | Histone-lysine N-methyltransferase EHMT2 (Homo sapiens), Q96KQ7 | G9a H3K9 monomethylation, AlphaScreen, 2 h | Potency, µM (highest dose often 102 µM), hits mostly inhibitors | hit rate 8.8% among 350,000 | AID 504332, 2011; further: nearly all actives have a fitted effect of over 75% in size
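Methyltransferase reactions run at room temperature for 2 h (20 nM enzyme, 500 nM biotin-H3K9 peptide, 20 uM SAM) after a 15 min compound preincubation; product detected by AlphaScreen beads and anti-H3K9me1 antibody.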
HP1b binding inh: HTS for Inhibitors of HP1-beta Chromodomain Interactions with Methylated Histone Tails. AlphaScreen HP1-beta / biotin-H3K9me3 peptide binding. Potency, µM (doses to about 114 µM), most hits filed as inhibitors. hit rate 0.56% among 390,000. AID 540317, 2011; further: nearly all actives have a fitted effect of over 70% in size
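AlphaScreen: HP1-beta (50 nM) preformed 30 min with biotin-H3(1-18)K9me3 peptide (50 nM) in PBS pH 7.4, 0.01% Tween-20. Compound added for 30 min at RT, then streptavidin donor/nickel chelate acceptor beads (10 ug/mL) for 30 min.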
12-LOX inh: Primary qHTS assay for inhibitors of human arachidonate 12S-lipoxygenase (ALOX12): Round 2 | Potency, µM (highest dose often 108 µM), most hits filed as inhibitors | purified 12hLO, xylenol orange hydroperoxide absorbance | hit rate 1.1% among 580,000
Target sequence (P18054 whole entry, looked up): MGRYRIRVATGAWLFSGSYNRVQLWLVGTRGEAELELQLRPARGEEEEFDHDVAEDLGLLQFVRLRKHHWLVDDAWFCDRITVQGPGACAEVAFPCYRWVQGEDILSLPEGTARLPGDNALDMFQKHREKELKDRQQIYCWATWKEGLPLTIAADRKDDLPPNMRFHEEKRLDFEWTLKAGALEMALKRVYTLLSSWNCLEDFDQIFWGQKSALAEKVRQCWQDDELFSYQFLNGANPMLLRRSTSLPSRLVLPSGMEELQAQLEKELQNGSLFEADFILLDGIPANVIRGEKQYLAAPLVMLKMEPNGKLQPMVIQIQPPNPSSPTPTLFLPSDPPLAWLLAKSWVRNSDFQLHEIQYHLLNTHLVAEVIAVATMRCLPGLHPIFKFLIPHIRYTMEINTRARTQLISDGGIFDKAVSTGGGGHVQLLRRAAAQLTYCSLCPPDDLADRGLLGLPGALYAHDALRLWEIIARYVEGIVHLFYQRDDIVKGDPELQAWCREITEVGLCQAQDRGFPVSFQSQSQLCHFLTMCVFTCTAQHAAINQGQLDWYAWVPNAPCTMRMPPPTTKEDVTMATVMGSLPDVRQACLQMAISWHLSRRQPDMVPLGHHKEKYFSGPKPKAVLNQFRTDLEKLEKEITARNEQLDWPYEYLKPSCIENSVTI
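Purified human 12hLO (150 nM final) in 25 mM Hepes, 0.01% Triton X-100, pH 7.0 was preincubated 15 min at room temperature with compound. Then 40 uM arachidonic acid was added, 30 min. Hydroperoxide was read by Fe-XO absorbance ratio 573/405 nm.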
Each line names hits and unclear results; the compound was inactive in the other large screens. Only some compounds are listed: those with a hit (about 9% of all), similar ones and a draw of the others. The call rests on the fitted dose curve; in most records, active means well fitted curve in the direction sought with a large enough effect; inconclusive means small, poorly fitted or top-dose-only effect, or another doubt; inactive means no such curve, though single readings can be large; an effect the other way counts as inactive or inconclusive.

COc1ccc(Nc2oc(-c3ccco3)nc2S(=O)(=O)c2ccc(F)cc2)cc1	JMJD2A Tudor inconclusive, BAZ2B block inconclusive, G9a block 45µM, 12-LOX inh inconclusive
COc1ccc(S(=O)(=O)N2CCN(C)CC2)cc1	none
CC(C)c1nn2c(N)c(/C=C3\C=Nc4ccccc43)c(=O)nc2s1	none
CCOC(=O)c1[nH]c(C)c(C(=O)NCC2CCCO2)c1C (stereo not drawn)	none
CCCCn1c(SCc2c(C)noc2C)nc2cc(S(N)(=O)=O)ccc21	G9a block 50.1µM
O=[N+]([O-])c1ccc(Sc2cccc[n+]2[O-])c2nonc12	JMJD2A Tudor 20µM, PLK1 PBD block 0.95µM, BAZ2B block 56µM, G9a block 0.5µM, HP1b binding inh 7.9µM
CCOC(=O)c1ccc2[nH]c3c(c2c1)CCCC3	BAZ2B block 32µM, G9a block 35µM, HP1b binding inh inconclusive
O=C(COC(=O)CC1CC2CCC1C2)Nc1ccc(F)cc1 (stereo not drawn)	none
Cn1nc(-c2ccc(N3CCCCC3)c(NC(=O)c3ccco3)c2)c2ccccc2c1=O	BAZ2B block inconclusive, G9a block 40µM
COc1ccc(N2CCN(C(=O)C(C)(C)Oc3ccc(Cl)cc3)CC2)cc1	JMJD2A Tudor 50.1µM, BAZ2B block 39.8µM, G9a block 7.94µM, HP1b binding inh inconclusive
Cn1nccc1C(=O)N1CCCC(N2CCN(c3cccc(C(F)(F)F)c3)CC2)C1 (stereo not drawn)	G9a block inconclusive (no result: JMJD2A Tudor, PLK1 PBD block, HP1b binding inh)
Cc1cc(C)nc(S/C=C/C(=O)c2ccc(F)cc2)n1	none (no result: JMJD2A Tudor, PLK1 PBD block, HP1b binding inh, 12-LOX inh)
O=[N+]([O-])c1ccc(O)c(/C=N/n2c(CO)nc3ccccc32)c1	none
COc1ccc(-c2nc3cccc(C)n3c2NCc2ccco2)cc1OC	JMJD2A Tudor inconclusive, BAZ2B block 50µM, G9a block 45µM, 12-LOX inh inconclusive
CN(C)/C=C(\C#N)S(=O)(=O)c1ccccc1	none
CSc1cccc(NC(=O)c2ccco2)c1	none
O=C1CCCC2=C1C(c1ccc(Cl)cc1)C1C(=O)c3ccccc3C1=N2 (stereo not drawn)	JMJD2A Tudor inconclusive, BAZ2B block inconclusive, G9a block inconclusive, 12-LOX inh inconclusive
CC(C)CC(c1nc2ccccc2[nH]1)n1c(-c2ccccc2Br)nc2ccccc21 (stereo not drawn)	12-LOX inh inconclusive (no result: JMJD2A Tudor, BAZ2B block, G9a block, HP1b binding inh)
CCCCC(=O)c1ccc(OC(=O)c2ccc([N+](=O)[O-])cc2)cc1	JMJD2A Tudor 50µM, HP1b binding inh inconclusive (no result: BAZ2B block, G9a block)
Cn1cc(C(=O)[C@@H]2CCc3[nH]cnc3C2)c2ccccc21	none (no result: JMJD2A Tudor, PLK1 PBD block, BAZ2B block, HP1b binding inh, 12-LOX inh)
Cc1c(-c2ccccn2)c(=O)[nH]n1-c1ccc(F)cc1	JMJD2A Tudor inconclusive, BAZ2B block 50µM
Cc1ccc(C)c(S(=O)(=O)N2CCN(C(=O)CN3C(=O)C4CC=CCC4C3=O)CC2)c1 (stereo not drawn)	G9a block 50µM
COc1cccc(-c2nc(S(=O)(=O)c3ccccc3)c(N3CCC(C)CC3)o2)c1	JMJD2A Tudor inconclusive, BAZ2B block inconclusive, G9a block 17.8µM (no result: PLK1 PBD block)
c1ccc(-c2nc(-c3ccccn3)nc(-c3ccccn3)n2)nc1	none
Cc1ccc(-n2nc(C)c3c(C)cc(=O)n(CC(=O)NC(C)C)c32)cc1	none (no result: PLK1 PBD block)
Cc1ccc(NCc2ccccc2OCc2ccccc2F)cc1	JMJD2A Tudor inconclusive, BAZ2B block inconclusive, G9a block inconclusive
Cc1ccc(-c2nc(S(=O)(=O)c3ccc(F)cc3)c(N3CCN(c4ccccc4)CC3)o2)cc1	BAZ2B block inconclusive (no result: PLK1 PBD block)
CS(=O)(=O)N1CCN(C2C3CC4CC(C3)CC2C4)CC1 (stereo not drawn)	JMJD2A Tudor 10µM, HP1b binding inh inconclusive (no result: G9a block)
Cc1cc(Cl)ccc1NC(=O)Cn1nc(C)c2c(C)n(-c3ccccc3)nc2c1=O	BAZ2B block 56µM (no result: PLK1 PBD block)
O=Nc1c(-c2ccccc2)cc2ccccn12	BAZ2B block 79.4µM, G9a block 39.8µM
O=C(O)[C@@H]1CN(Cc2ccccc2)C[C@@H]1C(=O)N1CCc2ccccc21	none (no result: JMJD2A Tudor, PLK1 PBD block, BAZ2B block, G9a block, HP1b binding inh)
